{"source": "PubChem BioAssay (NCATS)", "note": "Records with an inconclusive call do not appear. A call without a number means that no potency is given here. Activity calls are given as the source filed them. Calls follow the shape of the dose curve; as a rule, active = well fitted inhibition curve with a large enough effect; inconclusive = small, poorly fitted or top-dose-only effect; inactive = no such curve, though single readings can be large or run the other way. Potency is read from the fitted curve at half-maximal effect."}
{"tested_on": "Zika virus NS2B-NS3 protease (unlinked complex)", "test": "Primary screen GU Rhodamine qHTS for Zika virus inhibitors: Unlinked NS2B-NS3 protease assay (AID 1347159); also: nearly all actives have a fitted effect of over 60% in size", "details": "Recombinant ZIKV NS2B-NS3 protease, Rhodamine110 substrate fluorescence; series mostly up to 107 µM", "summary_of_the_method": "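In dose–response format, inhibition of unlinked protease (25 nM) was measured with 1.5 microM bis-peptide Rhodamine110 substrate. Aprotinin served as the intraplate control.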"}
{"smiles": "N#Cc1cccc(C(=O)Nc2cc(-c3ccccc3)nn2-c2ccccc2)c1", "Potency": "inactive"}
{"smiles": "C=C(C(=O)O)[C@@H]1CC=C(CCC(C)=O)[C@@H](C)CC1", "Potency": "56.2 µM (active)"}
{"smiles": "COc1cccc(N2CCN(C3=Nc4c(F)cccc4[C@H](CC(=O)O)N3c3cc(C(F)(F)F)ccc3OC)CC2)c1", "Potency": "25.1 µM (active)"}
{"smiles": "CC(C)C(C)C(O)C1CC23CC(=O)C4(O)C(=C2CCC3C1C)C=CC1(O)CC(O)CCC14C", "note": "(centres undefined)", "Potency": "inactive"}
{"smiles": "C=C(C)C(=O)O[C@H]1[C@H]2C(=C)C(=O)O[C@@H]2C[C@@H](C)[C@@H]2O[C@@H]2C(=O)[C@](C)(O)[C@@H]1OC(=O)C(=C)C", "Potency": "inactive"}
{"smiles": "CC/C(C)=C/C(=O)OC1C(OC2(C)CCC3C(C4C(C)CCC42)C3(C)C)OC(C)C(O)C1O", "note": "(centres undefined)", "Potency": "14.1 µM (active)"}
{"smiles": "O=C(Nc1ccccc1)c1ccc(Nc2nnc(-c3ccc(O)cc3)c3ccccc23)cc1", "Potency": "14.1 µM (active)"}
{"smiles": "COc1ccc(CNCc2cccc3ccccc23)cc1", "Potency": "inactive"}
{"smiles": "CC[C@H](C)/C=C(C)/C=C/C1=CC2=CC(=O)[C@]3(C)OC(=O)[C@@H](C(C)=O)[C@@H]3C2=CO1", "Potency": "10 µM (active)"}
{"smiles": "CCn1c(-c2nonc2N)nc2c(C#CC(C)(C)O)ncc(OCC3CCCNC3)c21", "note": "(centres undefined)", "Potency": "inactive"}
{"smiles": "O=C(N[C@H]1CCN(C(=O)c2cc(C(F)(F)F)cc(C(F)(F)F)c2)[C@H](Cc2ccc(Cl)cc2)C1)c1ccnc2ccccc12", "Potency": "inactive"}
{"smiles": "CC[C@@H]1C[C@]1(NC(=O)[C@@H]1C[C@@H]2CN1C(=O)[C@H](C(C)(C)C)NC(=O)OCC(C)(C)CCCCc1cccc3c1CN(C3)C(=O)O2)C(=O)NS(=O)(=O)C1CC1", "Potency": "28.2 µM (active)"}
{"smiles": "COc1ccc2nc3n[nH]c(C)c3c(NCCOCCO)c2c1", "Potency": "inactive"}
{"smiles": "O=C1C[C@]23C=CCN4CCC5c6cc7c(cc6N1[C@@]5(CC2)C43)OCO7", "note": "(some centres undefined)", "Potency": "inactive"}
{"smiles": "O=S(=O)(Cc1ccccc1)Nc1ccc(-c2ccc3c(cnn3-c3ccc(F)cc3)c2)c(C(F)(F)F)c1", "Potency": "20 µM (active)"}
{"smiles": "O=C(NCCCNc1nc(Nc2cccc(CN3CCOCC3)c2)ncc1C1CC1)C1CCC1", "Potency": "inactive"}
{"smiles": "O=C(C(Cc1cccc(C(F)(F)F)c1)NS(=O)(=O)c1cc(F)c2c(c1)CCNC2)N1CCCC1", "note": "(centres undefined)", "Potency": "inactive"}
{"smiles": "CCn1c(=O)c(-c2ccc(-c3cncs3)cc2Cl)cc2cnc(Nc3ccc(N4CCN(C)CC4)cc3)nc21", "Potency": "inactive"}
{"smiles": "C[C@@H]1CC[C@@]23CC[C@]4(C)[C@@](C=CC5[C@@]6(C)CC[C@H](O)C(C)(C)C6CC[C@]54C)(OC2=O)C3[C@H]1C", "note": "(some centres undefined)", "Potency": "6.31 µM (active)"}
{"smiles": "CCC/C=C/c1cc2c(C=O)c(O)c(CC=C(C)C)cc2o1", "Potency": "7.94 µM (active)"}
{"smiles": "CCN(CC)C(=O)C(c1ccccc1)N1CCN(c2ccc(NC(=O)c3ccccc3-c3cccnc3)cc2F)CC1", "note": "(centres undefined)", "Potency": "inactive"}
{"smiles": "CCC(C)C(=O)Oc1cc(C)ccc1C1(COC(=O)C(C)C)CO1", "note": "(centres undefined)", "Potency": "inactive"}
{"smiles": "CN(C)CCC(CSc1ccccc1)Nc1ccc(S(=O)(=O)NC(=O)c2ccc(N3CCN(Cc4ccccc4-c4ccc(Cl)cc4)CC3)cc2)cc1[N+](=O)[O-]", "note": "(centres undefined)", "Potency": "7.94 µM (active)"}
{"smiles": "O=C(N[C@H](Cc1cscn1)C(=O)N[C@@H](CC1CCCCC1)[C@@H](O)[C@@H](O)C1CC1)c1nc2ccccc2[nH]1", "Potency": "inactive"}
{"smiles": "O=C(COc1ccc(C(=O)c2ccccc2)cc1)NC1CCN(Cc2ccccc2)CC1", "Potency": "inactive"}
{"smiles": "Cc1c(F)ccc(C(=O)Nc2cc([N+](=O)[O-])ccc2N2CCN(C)CC2)c1Cl", "Potency": "inactive"}
{"smiles": "C=C1CC(=O)C2OC2(C)CC2OC(=O)C(=C)C2C(O)C1OC(=O)/C(C)=C\\C", "note": "(centres undefined)", "Potency": "inactive"}
{"smiles": "C#Cc1cccc(Nc2nc3cc(C(=O)O)ccc3c3cncnc23)c1", "Potency": "11.2 µM (active)"}
{"smiles": "CCOc1cc(C(C)(C)C)ccc1C1=NC(C)(c2ccc(Cl)cc2)C(C)(c2ccc(Cl)cc2)N1C(=O)N1CCN(CCCS(C)(=O)=O)CC1", "note": "(centres undefined)", "Potency": "inactive"}
{"smiles": "C=C(CCC1C(C)(O)CCC2C(C)(C)C(O)CCC12C)C(O)CO", "note": "(centres undefined)", "Potency": "39.8 µM (active)"}
{"smiles": "O=C(Nc1ccccc1)N1CCN(c2nc(-c3ccccc3)ns2)CC1", "Potency": "inactive"}
{"smiles": "CC(C)(C)c1ccc(C(=O)Nc2cc(Cl)c(Br)cc2C(=O)O)cc1", "Potency": "2.51 µM (active)"}
{"smiles": "Nc1nc2c(s1)CCN(Cc1ccc(Cl)cc1)CC2", "Potency": "inactive"}
{"smiles": "Cc1c(Cl)cccc1S(=O)(=O)Nc1nc(NCCc2ccccc2)nc2c1CN(Cc1ccccc1)CC2", "Potency": "7.94 µM (active)"}
{"smiles": "COC1C(OC(=O)/C=C/C=C/C=C/C=C/C(=O)O)CCC2(CO2)C1C1(C)OC1CC=C(C)C", "note": "(centres undefined)", "Potency": "8.91 µM (active)"}
{"smiles": "CCC[C@@]1(CCc2ccccc2)CC(O)=C([C@H](CC)c2cccc(NS(=O)(=O)c3ccc(C(F)(F)F)cn3)c2)C(=O)O1", "Potency": "8.91 µM (active)"}
{"smiles": "Cc1ccc(C)c(-c2cc(C(F)(F)F)nn2-c2ccc(S(N)(=O)=O)cc2)c1", "Potency": "inactive"}
{"smiles": "CCc1c(Cl)c(O)c(Cl)c(O)c1C(=O)O[C@H]1[C@H](O)[C@H](OC)[C@H](OC/C2=C\\C=C\\C[C@H](O)/C(C)=C\\[C@H](CC)[C@@H](O[C@@H]3OC(C)(C)[C@@H](OC(=O)C(C)C)[C@H](O)[C@@H]3O)/C(C)=C/C(C)=C/C[C@@H]([C@@H](C)O)OC2=O)O[C@@H]1C", "Potency": "11.2 µM (active)"}
{"smiles": "CCOC(=O)N1CCC(CN(Cc2ccc(Cl)cc2)Cc2ccc([N+](=O)[O-])s2)C1", "note": "(centres undefined)", "Potency": "inactive"}
